# Screens: PubChem BioAssay, National Center for Advancing Translational Sciences (NCATS)
# PLK1 PBD block: PLK1 (human) polo-box domain binding inhibition. Plk1 PBD binding of FITC phosphopeptide, fluorescence polarization. Potency, µM, for the others: max response, negative = inhibition, hits mostly inhibitors. hit rate 2.8% among 360,000. P53350. AID 720504; note: series mostly up to about 57 µM; nearly all actives have a fitted effect of over 65% in size
# Sfp inh: blocks B. subtilis Sfp PPTase activity; Q9F4F7; Biochemical Sfp PPTase activity, qHTS; Potency, µM, for inactives: largest response in the series, negative = inhibition, usual class: inhibitors; hit rate 3.5% among 310,000;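 note: the enzyme is Sfp with the accession as filed and its product quenches rhodamine fluorescence; 0% = enzyme reaction without inhibitor and -100% = no enzyme wells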
#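 After 15 min at room temperature with compound, 15 nM Sfp received 5 uM rhodamine-CoA plus 12.5 uM BHQ-2-ybbR (50 mM Hepes pH 7.6, 10 mM MgCl2). Rate came from the fluorescence difference over 30 min, ex 525/em 598 nm.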
# VDR inhibitor: vitamin D3 receptor (human) inhibition; P11473; VDR-SRC2-3 peptide fluorescence polarization, 2 h; Potency, µM, without a hit: max response, negative = inhibition, usual class: inhibitors; hit rate 0.93% among 400,000
#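 Signal is fluorescence polarization, reporting how far test compounds block the interaction of VDR with the SRC2-3 coregulator peptide after a 2 h room-temperature incubation.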
# ALOX12 inh: inhibitors of human 12S-lipoxygenase ALOX12 | P18054 | purified 12hLO, xylenol orange hydroperoxide absorbance | Potency, µM (top dose mostly 108 µM), inactives show at the top dose activity change, negative = inhibition, hits mostly inhibitors | hit rate 1.1% among 580,000 | AID 1671190
# Target sequence (P18054 whole entry, looked up): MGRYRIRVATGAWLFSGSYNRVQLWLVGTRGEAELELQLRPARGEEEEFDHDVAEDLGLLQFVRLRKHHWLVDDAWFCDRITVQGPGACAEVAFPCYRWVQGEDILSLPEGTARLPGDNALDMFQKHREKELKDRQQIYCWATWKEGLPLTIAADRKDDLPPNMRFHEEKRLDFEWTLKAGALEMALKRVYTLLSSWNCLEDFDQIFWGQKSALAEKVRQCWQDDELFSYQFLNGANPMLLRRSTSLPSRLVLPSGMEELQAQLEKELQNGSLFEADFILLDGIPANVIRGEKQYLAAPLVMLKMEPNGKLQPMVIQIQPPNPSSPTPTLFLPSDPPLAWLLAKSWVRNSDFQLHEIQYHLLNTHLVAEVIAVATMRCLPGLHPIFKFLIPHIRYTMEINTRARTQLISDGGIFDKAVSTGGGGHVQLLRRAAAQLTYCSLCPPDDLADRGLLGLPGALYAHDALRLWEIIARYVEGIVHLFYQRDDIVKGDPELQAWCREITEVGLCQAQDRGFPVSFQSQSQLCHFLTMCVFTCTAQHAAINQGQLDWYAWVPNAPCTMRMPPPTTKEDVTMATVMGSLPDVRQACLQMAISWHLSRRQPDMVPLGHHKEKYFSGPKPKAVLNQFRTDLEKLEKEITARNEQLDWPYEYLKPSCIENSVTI
#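 Purified human 12hLO (150 nM final) in 25 mM Hepes, 0.01% Triton X-100, pH 7.0 was preincubated 15 min at room temperature with compound. Then 40 uM arachidonic acid was added, 30 min. Hydroperoxide was read by Fe-XO absorbance ratio 573/405 nm.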
# * = called active by the depositor; ? = inconclusive; · = not tested or not shown; [ ] = dose if it differs, or a comment. Compounds with a hit are over-represented: about 4.2% of the library has one in this group of screens. Calls come from the whole dose curve; as a rule, active = well fitted curve in the direction sought with a large enough effect; inconclusive = small, poorly fitted or top-dose-only effect, or another doubt; inactive = no such curve, though single readings can be large; an effect the other way counts as inactive or inconclusive. Unless noted, % is set by controls: 0 for no effect and ±100 for the full control effect; potency is the fitted concentration of half-maximal effect.
SMILES,PLK1 PBD block,Sfp inh,VDR inhibitor,ALOX12 inh
Cc1c(C(=O)OCC(C)C)[nH]c2c1C(=O)CC(c1ccco1)C2 (centres undefined),-10.3%,39.8µM*,-14.1%,?
CN1CC=C2C(C#N)=C(N)C(C#N)(C#N)[C@H](c3cccc(Cl)c3)C2C1 (some centres undefined),?,0.6%,-24.4%,-2.4%
O=C(CCN1C(=O)COc2ccccc21)NCc1cccs1,23.8µM*,12.9%,-7.2%,17.9%
O=C(CSc1nnc(-c2ccncc2)n1Cc1ccco1)Nc1ccccc1F,-18.7%,0.2%,-14.6%,10.4%
CCOC(=O)C1=C(C)N=c2s/c(=C/c3ccc(OCC(=O)O)c(OC)c3)c(=O)n2C1c1ccc(Cl)cc1 (centres undefined),6.1%,·,?,25.1µM*
O=C(Nc1ccccc1N1CCCC1)C1CCN(S(=O)(=O)c2ccccc2)CC1,1.0%,·,-2.6%,4.7%
CNC(=S)/N=C(\Nc1ccc(C)cc1)c1ccccc1,-12.1%,7.08µM*,-10.7%,?
COc1ccc(NS(=O)(=O)c2ccc(N3CCCC3)c(NC(=S)Nc3cccc(S(=O)(=O)N(C)C)c3)c2)cc1,·,3.98µM*,·,·
Cc1ccc(NC(=O)COc2cccc(/C=C3\SC(=S)N(CCC(=O)O)C3=O)c2)cc1Cl,18.9µM*,-18.9%,?,13.5%
O=C(O)Cn1cccc1C(=O)c1ccccc1,-9.8%,21.1%,-14.9%,10.8%
CN(C)CCNc1oc(-c2ccccc2Cl)nc1S(=O)(=O)c1ccccc1,-5.8%,·,12.6%,-33.2%
N#Cc1cccc(C(=O)N2CCCOCCNC(=O)[C@@H]3CCCC[C@@H]32)c1,·,·,·,19.2%
O=C(CCC(=O)N1CCN(c2ccc(F)cc2)CC1)c1ccc(F)cc1,-11.0%,5.6%,20.7%,-12.3%
Cc1ccc(S(=O)(=O)C(C#N)c2nc3ccccc3nc2N2CCCCC2)cc1 (centres undefined),·,3.6%,·,·
Cc1ccc2cc(C#N)c(N3CCCN(S(=O)(=O)c4ccccc4)CC3)nc2c1C,-3.9%,·,11.9%,-18.2%
COc1ccc(C(=O)NC(=S)Nc2ccc(N3CCCC3)cc2)cc1,-19.3%,8.5%,-3.2%,?
Fc1cccc(F)c1/C=C/c1ccc2ccccc2n1,-0.3%,-8.3%,0.6%,-6.9%
O=C(C1CCCCC1)N1CCC(N2CC3CC(C2)[C@H]2CCCC(=O)N2C3)CC1 (some centres undefined),·,·,·,9.7%
O=C1OCCC1Sc1nnc(-c2ccc(O)cc2)o1 (centres undefined),26.7µM*,6.1%,11.3%,-55.0%
Cc1ccc(NC(=O)CC(C)S(=O)(=O)c2ccc3c(c2)NC(=O)CO3)cc1C (centres undefined),23.8µM*,15.2%,-2.3%,-2.7%
CCN1/C(=C2\C(=O)N(C)C(=S)N2c2ccccc2)C=Cc2ccccc21,-19.6%,89.1µM*,9.2%,-27.8%
CN(Cc1ccccc1)C1(C(=O)NC2CCC(O)CC2)Cc2ccccc2C1 (centres undefined),·,·,·,20.1%
CCNC(=S)NNc1ccccc1,-10.8%,35.5µM*,-4.5%,?
NS(=O)(=O)c1ccc(CCNC(=O)CNCCc2ccccc2)cc1,-10.8%,-10.0%,-8.2%,0.631µM*
O=C1NC(=NC2CCCCC2)C2(CCN([S+](=O)([O-])c3cccc(C(F)(F)F)c3)CC2)N1c1cc(F)cc(F)c1,·,·,·,3.2%[6.33 µM]
SMILES,PLK1 PBD block,Sfp inh,VDR inhibitor,ALOX12 inh
O=C(NNC(=S)Nc1ccc(C(=O)O)c(O)c1)c1ccncc1,26.7µM*,·,?,-9.1%
CC(=O)N1CCCc2cc(S(=O)(=O)N3CCCC(C(=O)N4CCN(c5ccccc5F)CC4)C3)ccc21 (centres undefined),·,·,0.8%,-15.1%
Cn1c(Cl)nc2c1c(=O)n(Cc1ccccc1Cl)c(=O)n2C,·,·,·,43.9%
CC(CCc1ccccc1)N1CCN(Cc2ccccc2)CC1 (centres undefined),1.1%,-3.5%,-16.1%,5.62µM*
CC(=O)/C=C1\C(=O)N(C)c2ccccc21,·,·,25.1µM*,·
C[C@@H](NC(=O)C1CC1)c1c(-c2ccc(F)cc2)noc1C(=O)O,·,·,·,50.1µM*
CC(=O)c1sc(N/N=C/c2cccc(O)c2)nc1C,-5.4%,-20.2%,-22.4%,14.7%
Oc1ccc(Cc2ccccc2)c2cccnc12,-14.2%,·,2.2%,?
CC(=O)c1cccc(NC(=O)CCc2nc(CSc3nc4cc(C)ccc4o3)no2)c1,·,·,·,8.9%
COc1cccc([S+](=O)([O-])N2CCC3(CC2)C(=NC2CCCCC2)NC(=O)N3c2cccnc2)c1,·,·,·,29.2%
COc1ccccc1NC(=O)Cc1csc(NC(=S)Nc2ccccc2)n1,-15.0%,-4.9%,-20.9%,17.8µM*
O=C1CCCC(=O)C1CS(=O)(=O)c1ccccc1,-15.7%,20µM*,39.8µM*,-8.9%
O=C(/C=C/c1c[nH]c2ccccc12)c1cccc2ccccc12,9.4%,?,-15.0%,?
CN(C)c1ccc(-c2cncnc2NCCN2CCOCC2)cc1,·,79.4µM*,39.8µM*,?
CN1CCC(OC2CCN(C(=O)c3ccc(Br)cc3)CC2)CC1,·,·,·,13.5%
COC(=O)c1[nH]c2ccccc2c1NC(=O)c1ccccc1F,-15.7%,20.6%,3.7%,7.1%
CN/C(=C\[N+](=O)[O-])NCCSCc1ccc(CN(C)C)o1,4.6%,11.3%,-13.7%,?
Cc1cccc(N2C(=O)CC(Sc3nc(C)cc(C)n3)C2=O)c1 (centres undefined),-19.2%,-2.2%,-5.5%,3.3%
COC(=O)C1=C(C)N(CCc2c[nH]c3ccccc23)C(=O)/C1=C\N(C)C,23.8µM*,17.8µM*,?,?
Cc1nc2n(n1)C(C(=O)Nc1ccccc1C)CC(=O)N2 (centres undefined),·,·,·,8.3%
CCN(CC)C(=O)C1CCN(c2ncnc3c2cnn3-c2ccc(C)cc2C)CC1,-9.9%,56.2µM*,-14.8%,0.0%
O=C1OCCC1Sc1nnc(-c2ccc3c(c2)OCO3)o1 (centres undefined),-2.9%,14.7%,-18.3%,2.5%
Nc1ccc2nc(-c3cc(Cl)c(N)c(Cl)c3)[nH]c2c1,23.8µM*,?,?,96.4%
N#C/C(=C/c1ccccc1)C(=O)Nc1ccc(N2CCOCC2)cc1,·,·,·,2.51µM*
CC(C)[C@H](NC(=O)C1CC(=O)N(c2ccc(F)cc2)C1)C(=O)N1CCCCC1 (some centres undefined),3.36µM*,6.7%,?,-4.5%
SMILES,PLK1 PBD block,Sfp inh,VDR inhibitor,ALOX12 inh
CC(C)Cc1nc(S(=O)(=O)c2ccc(Cl)cc2)c(N2CCOCC2)o1,-23.5%,39.8µM*,-12.5%,·
COc1ccc(NC(=O)c2[nH]nc3c2CSc2ccccc2-3)c(OC)c1,·,·,13.7%,8.7%
CN(Cc1ccc2nonc2c1)Cc1ccccc1OCC(O)CN1CCCCC1 (centres undefined),·,·,·,57.1%
Cn1cc(CN2CC3C[C@@H]4CC2C[C@H](C3)C4)c(-c2ccc3c(c2)OCCO3)n1,-4.6%,-17.6%,-4.4%,26.6%
CCNC(=O)C1CCCN(C(=O)c2ccc(OC)cc2)CC1 (centres undefined),-9.9%,·,·,-7.7%
Cc1nc(S/C(=C/c2ccc(-c3cccc(Cl)c3)o2)C(=O)O)n[nH]1,-19.0%,44.7µM*,-3.5%,0.0%
Cc1cccc(-n2c(CCc3ccccc3)nnc2SCC(=O)c2ccccc2)c1,2.0%,50.1µM*,?,-21.4%
CC(=O)Nc1ccc(N2C(=O)c3cccc4c(O)ccc(c34)C2=O)cc1,4.74µM*,-11.5%,-11.1%,0.0%
